In the library only some 2.9% were active in any assay of this set; here they are far more common.
MITF act: activators of MITF-driven TRPM1 promoter activity in SK-MEL-5 cells; SK-MEL-5 TRPM1-promoter luciferase, 24 h; % of positive control, neutral wells = 0; activation, % at 12.5 µM; hit rate 0.75% among 300,000; AID 588334;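 active = mean activation of at least 80% with every replicate also reaching 80%; inconclusive = mean reaches 80% but some replicate falls short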
esBAF inh: inhibitors of esBAF chromatin remodeling in mouse ES cells; Bmi1-luciferase knock-in reporter, 24 h; 100% = twice the neutral-well signal; reporter increase, % at 12.5 µM; hit rate 2% among 350,000; AID 602393; in the data active = activation above about 40%; inconclusive = no clear call, values can overlap the other calls;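 note: a rise in the Bmi1 reporter signal indicates esBAF inhibition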
Glyco luc inh: N-linked glycosylation inhibition. D54 ERlucT glycosylation luciferase reporter, 24 h; percent of 100 nM tunicamycin response. reporter increase, % at 12.5 µM. hit rate 0.23% among 360,000. AID 588692;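 active = mean luciferase reporter signal, scaled so untreated is 0 and the glycosylation-blocking control 100, at or above a set limit in every replicate; inconclusive = mean reaches the limit but not every replicate does; inactive = mean below the limit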;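 note: luciferase carries N-glycosylation sites so blocking glycosylation raises the light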
Wnt bcat act: Wnt/beta-catenin pathway activation; AID 743398; activation, % at 9.35 µM; hit rate 1.2% among 300,000; Wnt/beta-catenin reporter cell assay, activator, plate reader; in the data active = activation above about 30%, passing the limit was not always enough; inconclusive = no clear call, values can overlap the other calls
PvdQ acylase: P. aeruginosa PvdQ acylase inhibition. inhibition, % at 10 µM. hit rate 0.063% among 340,000. purified PvdQ acylase, fluorescence plate reader; in the data active = inhibition above about 30%, passing the limit was not always enough; inconclusive = no clear call, values can overlap the other calls
Vif inh: inhibitors of HIV Vif; HEK293T cells, Vif self-association by quenched fluorescence, imaging, 24 h; inhibition, % at 7.49 µM; hit rate 0.35% among 340,000; AID 602346; in the data active = inhibition above about 50%, passing the limit was not always enough; inconclusive = no clear call, values can overlap the other calls; inactive = below about 31%
A number is an active result; - = inactive; ? = inconclusive; . = no result given.

SMILES | MITF act | esBAF inh | Glyco luc inh | Wnt bcat act | PvdQ acylase | Vif inh
CCOC(=O)CN1C(=O)S/C(=C\c2ccc(-c3ccc(C(=O)O)c(Cl)c3)o2)C1=O | - | - | - | - | - | -
COc1ccccc1Nc1cc2cc(Br)ccc2c(=O)[nH]1 | - | - | - | - | - | -
C[C@H]1CN([C@@H](C)CO)C(=O)c2cc(-c3ccccc3)cnc2O[C@@H]1CN(C)C(=O)c1ccccn1 | . | - | . | . | . | .
CN(C)c1ccc(NC(=S)NC(=O)/C=C/c2ccc(Cl)cc2)cc1 | - | 45.7 | - | - | - | -
COc1ccc(/C(N)=N/OC(=O)c2cccs2)cc1 | - | . | - | 39.5 | - | -
Cc1noc(C)c1S(=O)(=O)Nc1ccc2c(c1)C(=O)N([C@H](C)CO)C[C@@H](C)[C@H](CN(C)Cc1ccccc1)O2 | . | - | . | . | . | .
COCC(=O)N(C)C[C@H]1Oc2ncc(C#C[C@H](C)O)cc2C(=O)N([C@@H](C)CO)C[C@@H]1C | . | - | . | . | . | .
COc1ccc(/C=C/c2ccc3cccc(O)c3n2)c(OC)c1OC | - | 83.7 | - | 57.3 | - | -
Cc1ccc(CNC(=O)Nc2ccccc2)c(C)c1 | 118 | 71 | - | - | - | -
COc1ccc(NC(=O)c2ccc([N+](=O)[O-])o2)cc1 | . | - | 31 | - | - | -
C[C@H]1CN([C@@H](C)CO)C(=O)c2cc(C3=CCCCC3)cnc2O[C@@H]1CN(C)C(=O)c1ccncc1 | . | - | . | . | . | .
Cc1ccc(S(=O)(=O)Nc2ccc3c(c2)C(=O)N([C@H](C)CO)C[C@H](C)[C@H](CN(C)C)OCCCC[C@H](C)O3)cc1 | . | - | . | . | . | .
O=C(C[C@H]1CC[C@H](NC(=O)CC2CC2)[C@@H](CO)O1)NCc1ccc(-c2ccccc2)cc1 | . | - | . | . | . | .
CCN1c2ccccc2-c2nc3ccccc3n2C1c1cccnc1 (stereo unspecified) | - | - | - | . | - | -
Cc1ccc(NC2=CC(=O)C(=O)c3ccccc32)cc1 | - | - | - | 73 | - | -
CN(N=O)c1ccc(C=C2C=Cc3ccccc32)cc1 | - | . | - | - | - | -
O=C(N/N=C/c1cccc(OCc2ccccc2)c1)c1cccs1 | . | 46 | - | 39 | - | -
COc1ccc(S(=O)(=O)N(C)C[C@@H]2OCCCC[C@H](C)Oc3ccc(NC(=O)Nc4ccccc4)cc3C(=O)N([C@H](C)CO)C[C@@H]2C)cc1 | . | - | . | . | . | .
COc1ccc(/C=N/N2CCOCC2)cc1OCc1ccccc1 | - | - | - | - | - | -
CO[C@H]1CN(C)C(=O)c2cc(NC(=O)C3CC3)ccc2OC[C@H](C)N(C(=O)c2ccccn2)C[C@H]1C | . | - | . | . | . | .
O=C(C[C@@H]1C[C@H]2c3cc(NS(=O)(=O)c4ccc(F)cc4)ccc3O[C@H]2[C@@H](CO)O1)NC1CCCC1 | . | - | . | . | . | .
NC(=O)NC(=O)C(Nc1ccc(N2CCCCC2)cc1)c1ccccc1 (stereo unspecified) | - | 51 | - | - | - | -
Cc1ccc(C)c(N2CCN(C(=O)CCc3nc(-c4ccccc4Br)no3)CC2)c1 | - | 43 | - | - | - | -
Cc1cnc(C(=O)Nc2ccc(N3CCCCC3)cc2)cn1 | 92 | . | - | - | - | -
O=C(NC1CCCCCCC1)c1ccccc1O | - | 92 | - | - | - | -
SMILES | MITF act | esBAF inh | Glyco luc inh | Wnt bcat act | PvdQ acylase | Vif inh
CCOC(=O)CC(=O)c1[nH]c(C)c(C(=O)OCC)c1C | - | . | - | - | - | -
COc1cccc(OCC(O)CN2CCN(CCN3C(=O)c4cccc5cccc(c45)C3=O)CC2)c1 (stereo unspecified) | - | . | 34 | - | - | -
COc1ccc(NC(=O)N(C)C[C@H]2Oc3ccc(NC(=O)Nc4c(C)noc4C)cc3C(=O)N([C@@H](C)CO)C[C@@H]2C)cc1 | . | - | . | . | . | .
COc1ccc(NC(=O)c2ccc(NC(=O)c3cccs3)cc2)cc1 | - | . | . | - | - | .
C[C@@H]1CN([C@@H](C)CO)C(=O)c2cc(C#Cc3cccnc3)cnc2O[C@H]1CN(C)C(=O)CN(C)C | . | - | . | . | . | .
O=C([C@@H]1[C@@H](CO)[C@@H]2Cn3c(ccc(-c4ccccc4F)c3=O)[C@H]1N2C(=O)C1CC1)N1CCOCC1 | . | - | . | . | . | .
N#CC(c1ccccc1)c1cccc(Cl)n1 (stereo unspecified) | - | . | - | - | 102.9 | -
Cc1ccsc1/C=C1\Oc2cc(O)ccc2C1=O | . | 51 | - | - | . | -
COc1ccc(/C=C2\NC(=S)N(CC3CCCO3)C2=O)c(OC)c1 (stereo unspecified) | - | 48 | - | - | - | -
C[C@H]1CCCCO[C@@H](CN(C)C(=O)c2ccccc2)[C@@H](C)CN([C@@H](C)CO)C(=O)c2cc(NC(=O)CCC(F)(F)F)ccc2O1 | . | - | . | . | . | .
Cc1cnc(C(=O)Nc2nnc(C(C)C)s2)cn1 | . | - | - | 32 | - | -
O=C(Nc1ccc2c(c1)OCO2)C1CCCN(S(=O)(=O)c2cccs2)C1 (stereo unspecified) | - | - | - | . | - | -
CCN(N=O)c1ccc(C=C2C=Cc3ccccc32)cc1 | 97 | . | - | 41 | - | -
Cc1c(C(=S)Nc2ccccc2)cnn1-c1ccc([N+](=O)[O-])cc1 | - | . | - | . | - | -
CC(C)N1C(=O)S/C(=C\c2ccc(-c3ccc(Cl)c(C(=O)O)c3)o2)C1=O | . | 47.5 | - | - | - | -
O=C(Nc1ccc(F)c(Cl)c1)c1cc(-c2ccco2)on1 | - | - | - | 38 | - | -
CC1(C(=O)NS(=O)(=O)c2ccc(C#N)cc2)CCN1C(=O)c1cccc(F)c1 (stereo unspecified) | . | - | - | 49.1 | . | -
CCCn1cc(SCC(=O)Nc2nnc(C)s2)c2ccccc21 | - | - | - | - | - | -
O=C(NC(=S)Nc1ccc2nc[nH]c2c1)c1ccccc1 | 101.8 | 55.4 | - | - | - | -
CN(C)C(=O)[C@H]1[C@H](CO)[C@H]2Cn3c(ccc(C4=CCCC4)c3=O)[C@H]2N1Cc1ccc2c(c1)OCO2 | . | - | . | . | . | .
Cc1ccc(C(=O)O/N=C(\N)c2ccc(Br)cc2)cc1C | - | 53 | - | . | - | -
CCCCC(=O)c1c(O)c2ccccc2oc1=O | - | 58.5 | - | . | - | -
Cc1ccccc1C(=O)NC1CCCCCCC1 | - | - | - | - | - | -
CC(=O)Nc1cc(C)c2nc(NC(C)=O)sc2c1 | - | - | - | - | - | -
N/C(=N\OC(=O)COc1ccc(Br)cc1)c1ccncc1 | - | - | - | - | - | .
CCOC(=O)c1cnn(-c2ccccc2)c1-n1cccc1 | - | - | - | - | - | -
O=C(COc1ccccc1Cl)Nc1ccc2c(c1)OCCO2 | - | 48.5 | - | . | - | .
COc1ccc(-c2cc(-c3ccc(OC)c(OC)c3)n[nH]2)c(O)c1 | . | . | - | . | - | -
Clc1ccc2[nH]c(-c3ccccc3)cc2c1 | - | 60 | - | . | - | -
COc1ccc(NC(=O)N(C)C[C@H]2Oc3ccc(NS(=O)(=O)c4ccccc4)cc3CC(=O)N([C@@H](C)CO)C[C@H]2C)cc1 | . | - | . | . | . | .
